GAA850 FXN act = activators of GAA850 frataxin (FXN) promoter | HEK293 lucGAA850 FXN promoter luciferase reporter, 24 h; percent of 10 µM SAHA response | activation, % at 6 µM | 0.56% of 360,000 active;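 active means activation above the average of all compounds screened plus 3 SD, cutoff fixed separately per campaign, cut at about 7.5% in these data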;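 further: 0% = DMSO wells and 100% = 10 µM SAHA wells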
AHR act = activates the human aryl hydrocarbon receptor; P35869; AHR-responsive luciferase reporter cells, luminescence; activation, % at 5 µM; 2.5% of 320,000 active; AID 2796; in the data active means activation above about 47%;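 further: 0% = vehicle wells and 100% = reference agonist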
Target sequence (P35869 whole entry, looked up): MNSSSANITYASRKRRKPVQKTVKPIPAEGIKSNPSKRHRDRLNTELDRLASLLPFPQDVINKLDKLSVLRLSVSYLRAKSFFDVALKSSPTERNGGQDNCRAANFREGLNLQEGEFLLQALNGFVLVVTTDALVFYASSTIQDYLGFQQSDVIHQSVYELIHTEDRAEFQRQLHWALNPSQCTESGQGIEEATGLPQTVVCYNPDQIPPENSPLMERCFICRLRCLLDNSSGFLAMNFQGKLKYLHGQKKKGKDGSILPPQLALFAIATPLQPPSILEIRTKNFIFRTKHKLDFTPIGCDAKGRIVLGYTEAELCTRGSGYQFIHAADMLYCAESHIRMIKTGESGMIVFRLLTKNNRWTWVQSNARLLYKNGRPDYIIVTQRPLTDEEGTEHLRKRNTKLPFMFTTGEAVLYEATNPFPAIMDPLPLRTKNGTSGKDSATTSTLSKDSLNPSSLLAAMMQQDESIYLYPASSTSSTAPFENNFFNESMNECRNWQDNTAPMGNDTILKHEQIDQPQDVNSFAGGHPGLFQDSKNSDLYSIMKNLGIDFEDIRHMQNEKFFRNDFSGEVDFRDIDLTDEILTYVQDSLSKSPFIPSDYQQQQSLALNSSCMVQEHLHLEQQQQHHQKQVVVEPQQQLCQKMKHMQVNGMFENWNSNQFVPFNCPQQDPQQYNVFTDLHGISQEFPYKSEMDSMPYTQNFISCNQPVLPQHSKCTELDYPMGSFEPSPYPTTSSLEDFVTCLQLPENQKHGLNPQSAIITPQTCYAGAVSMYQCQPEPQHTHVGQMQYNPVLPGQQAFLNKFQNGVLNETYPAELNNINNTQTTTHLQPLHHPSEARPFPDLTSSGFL
HSF1 inh = HSF1 inhibition; NIH3T3-HGL HSE-luciferase, MG132-induced, luminescence 8 h; hits give low values; 0.77% of 300,000 active; AID 2098; activity change, negative = inhibition, % at 7.5 µM (by protocol);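 active means more than half of replicate wells show activity change below -50%, luminescence cut by over half; inconclusive means some wells, but at most half, below -50%; inactive means no replicate well below -50%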;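 further: luciferase reports HSF-1 transcriptional activity via heat shock element; 0% = median of DMSO wells and -100% = zero luminescence signal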
HSF-1 act = increases HSF-1 driven luciferase reporter signal. NIH3T3-HGL HSF-1 luciferase reporter, MG132, 8 h; 100% = twice DMSO control signal. 1.7% of 300,000 active. AID 504408. activation, % at 9 µM;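 active means mean replicate activation of at least 50% with a set share of replicates each reaching 50%; inconclusive means only one of those two conditions met; inactive means mean below 50% and too few replicates reaching it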;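 further: 0% = median of the neutral control wells and 100% = twice that signal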
AHR act cf = confirmation of human aryl hydrocarbon receptor activators. shares compounds with AHR act. activation, % at 9 µM. human cells, AHR-responsive luciferase reporter, luminescence. 87% of 2,300 active; in the data active means activation above about 49%;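 further: HepG2 hepatoma cells carrying a DRE-driven firefly luciferase reporter; 0% = vehicle wells and 100% = reference agonist wells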
PXR act counter = counter-screen for AHR activators: human PXR activators; shares compounds with AHR act; cell-based PXR reporter, luciferase luminescence; activation, % at 11.6 µM; 88% of 2,300 active; AID 434939; in the data active means activation above about 11%;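 further: human hepatoma DPX-2 cells expressing full-length human PXR; 0% = DMSO and 100% = reference agonist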
* marks the source's active call; other numbers are inactive results; ? = inconclusive; / = no result given. Only some compounds are listed: those with a hit (about 4.6% of all), similar ones and a draw of the others.

SMILES	GAA850 FXN act	AHR act	HSF1 inh	HSF-1 act	AHR act cf	PXR act counter
N#C/C(=C/c1ccc(Sc2nc3ccccc3[nH]2)o1)c1cccc(Br)c1	2	83*	15	9	43	84*
COc1cccc(Nc2nc(-c3cccs3)nc3ccccc23)c1	2	88*	-9	8	41	68*
Cc1cc(Nc2ccc(Br)c(C)c2)n2nc(C)nc2n1	2	85*	1	4	46	12*
CC(=O)c1ccccc1NC(=O)c1ccc2c(c1)NC(=O)C(C)S2 (stereo unspecified)	5	122*	22	28	143*	152*
Cc1ccc[n+](CC(=O)c2ccc(Br)cc2)c1C	3	83*	8	9	47*	/
O=[N+]([O-])c1cccc(NC(=S)N2CCc3ccccc3C2)c1	1	105*	16	46	92*	54*
CN1CCC[C@H]1CCNC(=O)c1c(-c2ccsc2)sc2ccccc12	0	5	/	/	/	/
Cc1ccc2nc(/C(C#N)=C\c3ccc(N4CCOCC4)o3)[nH]c2c1	3	43	13	21	/	/
COc1ccc(Nc2nc3ccccc3n3nnnc23)cc1	4	99*	0	8	103*	29*
COc1ccc(S(=O)(=O)NCCc2ccccc2)cc1OC	2	0	-3	8	/	/
Cc1c(S(=O)(=O)Nc2ccc3c(c2)OCCO3)cnn1C	-1	0	5	-10	/	/
CCOC(=O)c1nn(-c2cccc(OC)c2)c2nc(CC)c(C#N)c(=O)n12	-2	40	-1	-4	/	/
Cc1oc(-c2cccc(F)c2)nc1CN(Cc1ccccc1)C[C@@H]1CCC(=O)N1	-2	5	-4	-23	/	/
O=C(Nc1cc(F)cc(F)c1)c1sc(Cl)nc1-c1ccccc1	1	7	6	5	/	/
CCOc1ccc2nc(N/C(N)=N/C(=S)Nc3ccc(C)c(C)c3)nc(C)c2c1	3	8	2	19	/	/
COc1ccc(N2CCN(S(=O)(=O)c3cc4c(cc3C)NC(=O)CO4)CC2)cc1	-2	-2	-9	2	/	/
O=c1c2ccccc2nnn1CSc1nc2ccccc2[nH]1	4	4	22	40	/	/
Cc1ccc(Nc2ncccc2C(N)=O)cc1	5	151*	29	44	133*	/
O=c1[nH][nH]c(-c2ccccc2)c1C=Nc1ccc(F)cc1F	3	-1	3	15	/	/
Cc1ccc(C)n1-c1ccc(-c2nnco2)cc1	0	1	-8	2	/	/
COCOc1ccc(/C=C2/Oc3cc(OCOC)cc(OCOC)c3C2=O)c(OCOC)c1	1	4	10	30	/	/
C/C=C/C=C/C(=O)Nc1nccs1	1	5	20	36	/	/
Cc1ccc2[nH]c3c(=O)n4c(nc3c2c1)SCC4	0	123*	-5	-7	150*	31*
CC(=O)N/N=C/c1cc(C(C)(C)C)cc(/C=N/NC(C)=O)c1O	-1	82*	-2	-1	83*	22*
CCN(CC)c1nc(-c2ccccc2)nc2ccccc12	1	108*	6	29	78*	91*
SMILES	GAA850 FXN act	AHR act	HSF1 inh	HSF-1 act	AHR act cf	PXR act counter
CCCCC(=O)Oc1cc(C)[nH]c(=O)c1[N+](=O)[O-]	3	-3	-6	7	/	/
O=C(O)c1ccc(/C=C(\c2nc3ccccc3[nH]2)c2nc3ccccc3s2)cc1	3	24	15	22	/	/
COc1ccccc1-c1sc2cc3c(cc2c1C#CC1(O)CCCCC1)OCO3	0	103*	/	/	101*	314*
COc1cc2c(cc1NC(=O)C(C)NCc1ccccc1)oc1ccccc12 (stereo unspecified)	5	117*	-1	30	133*	90*
Cc1oc(-c2ccc3ccccc3c2)nc1CN(C)C(C)c1ccncn1 (stereo unspecified)	7	115*	18	31	98*	43*
C[C@H](NC(=O)[C@@H]1CSC2c3ccccc3C(=O)N21)C(=O)NCCc1ccc(F)cc1 (stereo partly specified)	0	96*	7	-1	104*	55*
Cc1ccc(Nc2nc(N)c([N+](=O)[O-])c(N3CCOCC3)n2)cc1	6	81*	-1	-2	77*	22*
O=C(Nc1ccc(Br)cc1)c1ccc(Br)c(S(=O)(=O)Nc2cccnc2)c1	-2	98*	-1	3	56*	6
CCc1ccc(NC(=O)c2cc3c(C)nc4ccccc4c3o2)cc1	1	-12	1	0	/	/
c1ccc(OCc2nnc3sc(-c4cccs4)nn23)cc1	2	139*	-9	-9	81*	18*
CC(=O)c1csc(-c2ccccc2)n1	1	3	-8	2	/	/
CN(C)CCNC(=O)c1sc2nc(-c3ccccc3)cc(C(F)(F)F)c2c1N	-1	91*	1	3	100*	11*
OCCSc1nc(-c2ccccc2)nc2ccc(F)cc12	2	102*	-5	-4	95*	24*
Brc1ccc(-c2ccc(/C=N/Nc3nc4ccccc4[nH]3)o2)cc1	6	98*	203	163*	121*	12*
COC1CC(C)C(OC)c2cc(O)cc(c2O)NC(=O)C(C)=CC=CC(C)C(OC(N)=O)C(C)=CC(C)C1OC (stereo unspecified)	-2	/	/	/	/	/
COc1ccc(/C=C/C(=O)NC(=S)NNC(=O)c2cccs2)cc1	-3	94*	7	4	36	5
CCc1cc2c(=O)c(-c3ccc4c(c3)OCCO4)coc2c(CN2CCCCC2C)c1O (stereo unspecified)	3	2	4	2	/	/
CN1CCN(/N=C/c2nc(-c3ccccc3)n3ccccc23)CC1	2	102*	-5	2	65*	16*
Nc1c(Cl)cc(Cl)cc1C(=O)OCC(=O)N1CCOCC1	1	3	-2	30	/	/
O=C(NNC(=O)c1n[nH]c2ccccc12)c1ccccc1	2	/	/	/	/	/
CCn1c(NCc2cccs2)nc2ccccc21	-1	2	4	24	/	/
C=CCn1c(O)c(N=Nc2ccccc2O)c2ccccc21	1	82*	/	/	87*	33*
CCn1cnc2cc(NCc3nc4ccccc4n3C)ccc21	2	93*	-40	-50	65*	83*
O=C(CC1C(=O)Nc2ccccc2N1CC(=O)N1CCCC1)Nc1ccc(Br)cc1 (stereo unspecified)	-1	92*	/	/	100*	37*
CCC(=O)N(Cc1cc2cc(OC)ccc2[nH]c1=O)c1ccc(C)cc1C	-2	3	10	23	/	/
SMILES	GAA850 FXN act	AHR act	HSF1 inh	HSF-1 act	AHR act cf	PXR act counter
NC1=C(Cl)C(=O)c2ccc(S(N)(=O)=O)cc2C1=O	-15	/	/	/	/	/
Cc1ccc(NC(=O)c2ccsc2)cc1NS(C)(=O)=O	2	84*	-4	-2	95*	33*
O=C(CNc1ccc2ccccc2c1)N/N=C/c1ccc([N+](=O)[O-])o1	2	126*	29	47	63*	11*
O=C1CN(C(=O)CN2CCCC2)C(c2ccccc2)c2cc(Br)ccc2N1 (stereo unspecified)	2	30	11	38	/	/
COC(=O)c1cc2c([nH]c1=O)CCCC2=O	1	/	/	/	/	/
COc1ccc(/C=N/n2c(=O)[nH]c3c([nH]c4ccc(Cl)cc43)c2=O)cc1CN1CCCCC1	0	17	-1	20	/	/
